Test results from PubChem BioAssay AID2613 (National Center for Advancing Translational Sciences (NCATS), 2010).
Records with an inconclusive call do not appear. The source made the active and inactive calls. Calls come from the whole dose curve; as a rule, active = well fitted inhibition curve with a large enough effect; inconclusive = small, poorly fitted or top-dose-only effect; inactive = flat fitted curve, though single readings scatter.

target: Lysosomal acid glucosylceramidase (Homo sapiens) (UniProt P04062); assay: qHTS Assay for Inhibitors and Activators of N370S glucocerebrosidase as a Potential Chaperone Treatment of Gaucher Disease: Activity in N370S Spleen Homogenate Using a Red Fluorescent Substrate; details: red fluorogenic substrate; series mostly up to 49.6 µM; activity change, negative = inhibition: at the top concentration
Sequence (P04062 whole entry N409S): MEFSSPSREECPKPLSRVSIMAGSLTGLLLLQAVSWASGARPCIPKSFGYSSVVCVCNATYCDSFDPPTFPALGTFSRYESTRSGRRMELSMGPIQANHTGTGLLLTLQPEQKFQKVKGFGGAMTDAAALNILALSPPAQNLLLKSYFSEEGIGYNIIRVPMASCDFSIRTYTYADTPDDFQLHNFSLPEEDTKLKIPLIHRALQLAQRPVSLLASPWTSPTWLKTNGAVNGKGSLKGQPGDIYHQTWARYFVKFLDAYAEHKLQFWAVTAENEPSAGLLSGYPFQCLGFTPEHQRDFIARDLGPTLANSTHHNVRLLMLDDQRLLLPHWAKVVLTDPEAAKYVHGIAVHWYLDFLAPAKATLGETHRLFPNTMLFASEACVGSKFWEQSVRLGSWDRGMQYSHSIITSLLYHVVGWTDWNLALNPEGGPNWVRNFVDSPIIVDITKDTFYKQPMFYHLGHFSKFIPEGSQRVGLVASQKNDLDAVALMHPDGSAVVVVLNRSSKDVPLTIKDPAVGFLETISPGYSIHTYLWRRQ
Excerpt: NIH Chemical Genomics Center [NCGC]
NIH Molecular Libraries Probe Production Centers Network [MLPCN]
Assay Submitter (PI): Wei Zheng
Glucocerebrosidase (GC) catalyzes the hydrolysis of beta-glucocerebroside to glucose and ceramide in lysosomes. Mutations in the glucocerebrosidase gene result in Gaucher disease, an autosomal recessive lysosomal storage disorder. Many of the mutations encountered in patients with Gaucher disease are missense alterations that may cause misfolding, decreased stability and/or mistrafficking of this lysosomal protein. […] These inhibitors include iminosugar analogs and three non-iminosugar inhibitors identified from a previous HTS of 62,000 compounds with the wild type recombinant enzyme. However, the enhancement of enzyme activity by the chaperone action of an enzyme inhibitor must be balanced against the direct inhibition of the enzyme. An enzyme activator could also function as a chaperone by binding to the enzyme and helping to correct its misfolding and mistrafficking. While activators for GC have not yet been identified, they may have better therapeutic potential than inhibitors. Therefore the discovery and development of chemical activators may provide a new strategy for the chaperone therapy.
We have optimized a new assay using N370S mutant GC derived from the spleen of a Gaucher patient. […] In addition, the MLPCN compound library has expanded, which increases the chance of finding new and better probes.
This confirmation assay tests for compound activity in spleen homogenate from a patient homozygous for the N370S mutation using an alternate resorufin-based substrate.
NCGC Assay Protocol Summary:
This is a fluorogenic enzyme assay with resorufin-beta-D-glucopyranoside as the substrate and mutant N370S glucocerebrosidase from human spleen homogenate as the enzyme preparation. Upon the hydrolysis of this fluorogenic substrate, the resulting product, […] which can be detected by a standard fluorescence plate reader. Data were normalized to the controls for basal activity (without enzyme) and 100% activity (with enzyme). The AC50 values were determined from concentration-response data modeled with the standard Hill equation.
Assay buffer: 50 mM citric acid (titrated with potassium phosphate to pH 5.0), 100 mM potassium chloride, 10 mM sodium chloride, 1 mM magnesium chloride, 0.01% Tween-20.
1536-well assay protocol:
(1) Add 2 ul/well of spleen homogenate (27 ug final)
(2) Add 23 nL compounds in DMSO solution. The final titration was 0.5 nM to 58 uM.
(3) Add 2 ul of substrate (1 mM final)
(4) Incubate at 37C for 40 min.
(5) Add 2 ul stop solution (1M NaOH and 1M Glycine mixture, pH 10)
(6) Detect the assay plate in a ViewLux plate reader (PerkinElmer) with Ex=365 nm and Em=440nm.
Keywords: Glucocerebrosidase, beta-glucosidase, Gaucher Disease, pharmacological chaperone, chaperone therapy, high throughput screening, glucocerebrosidase inhibitor, MLSMR, MLSCN, NIH Roadmap, qHTS and NCGC

SMILES	activity change, negative = inhibition	Potency
c1ccc2c(NCC3CCCO3)nc(N3CCOCC3)nc2c1 (centres undefined)	-5.75% (inactive)	–
CCOc1ccccc1NC(=O)CN(c1ccc(C)cc1)S(=O)(=O)c1c(C)noc1C	3.15% (inactive)	–
O=S(=O)(c1ccc(Cl)cc1)N1CCN(c2nc(-c3cccs3)nc3ccccc23)CC1	–	891 nM (active)
COc1ccccc1NC(=O)COc1ccccc1C(=O)Nc1ccccc1	-5.3% (inactive)	–
COc1ccc(Nc2nc(-c3cccs3)nc3ccccc23)cc1	–	2510 nM (active)
O=C(NCc1ccccc1)c1ccc(NS(=O)(=O)c2ccccc2)cc1	-26.8% (inactive)	–
COc1ccccc1C(=O)COC(=O)c1ccccc1OCC(=O)Nc1ccc(SC(F)F)cc1	1.36% (inactive)	–
CC(=O)Nc1ccc(NC(=O)COc2ccccc2C(=O)Nc2cccc(Cl)c2Cl)cc1	-0.549% (inactive)	–
Cc1ccc(NC(=O)COc2ccccc2C(=O)Nc2ccccc2)cc1Cl	-0.617% (inactive)	–
Cc1cc(C)cc(N(CC(=O)NC2CCC(C)CC2)S(=O)(=O)c2c(C)[nH]c(=O)[nH]c2=O)c1 (centres undefined)	–	562 nM (active)
Cc1cccc(/C=N/NC(=O)NC23CC4CC(CC(C4)C2)C3)n1	-9.91% (inactive)	–
COc1cc(OC)cc(C(=O)N[C@H](C(=O)OCC(=O)Nc2cccc(F)c2)C(C)C)c1	-11.2% (inactive)	–
O=C(COc1ccccc1[N+](=O)[O-])Nc1ccc(Br)cc1	2.03% (inactive)	–
O=C(Nc1ccccc1)c1ccc(NS(=O)(=O)c2ccccc2)cc1	7.4% (inactive)	–
CCN(CC)c1cc(C)c2cc(NC(=O)C3CCC(C)CC3)ccc2n1 (centres undefined)	–	28200 nM (active)
O=C(Nc1nccs1)c1ccc(NS(=O)(=O)c2ccc(Cl)cc2)cc1	-6.72% (inactive)	–
Cc1cc(Nc2cccc(Cl)c2)nc2ccc(NC(=O)C3CCC(C)CC3)cc12 (centres undefined)	-11.8% (inactive)	–
CCCC1CCC(C(=O)Nc2ccc3nc(N4CCOCC4)cc(C)c3c2)CC1 (centres undefined)	–	562 nM (active)
COc1cc(OC)c2c(N)c(C#N)c(C(F)(F)C(F)(F)F)nc2c1	4.03% (inactive)	–
CCC(C)NC(=O)COC(=O)c1ccccc1OCC(=O)Nc1ccc(Br)cc1 (centres undefined)	0.863% (inactive)	–
CCC(C)c1ccc(NC(=O)c2cnn3c(C(F)F)cc(C)nc23)cc1 (centres undefined)	4.93% (inactive)	–
Cc1ccc(S(=O)(=O)Nc2ccc(C(=O)NCc3ccccc3)cc2)cc1	-14.8% (inactive)	–
Clc1ccccc1-c1nccc(NCc2ccccc2)n1	–	3550 nM (active)
N=c1c2c(-c3ccccc3)c(-c3ccccc3)n(Cc3ccco3)c2ncn1CCCn1ccnc1	–	7940 nM (active)
